Drawing on PubChem BioAssay, this text covers growth inhibition, inhibition and outcome for 18 compounds.

Assay [1] can be described thus: antimalarial activity against Dd2 strain (AID 2302;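 active = growth inhibition above 50% at the single 2 µM test dose, taken to imply half-maximal potency below 2 µM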;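 also: 0% = DMSO untreated growth and 100% = chloroquine plus artemisinin killed control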). Particulars: P. falciparum Dd2 in RBCs, LDH growth readout, 72 h; at 2 µM; hits give high values.
A short description of assay [2]: human hepatoma cell viability loss – ATP luminescence, cytotoxicity control for P. falciparum antimalarial project, primary screen (AID 2303;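 active = inhibition above 50%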;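 also: 0% = DMSO wells and 100% = digitonin-killed cells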). Particulars: HepG2 viability, 24-48 h, at 10 µM, hits give high values.
The target of assay [3] is L-lactate dehydrogenase (Plasmodium falciparum (isolate CDC / Honduras)) (UniProt Q27743). Description: PfLDH activity inhibition – cell lysate, 3D7 strain, counter-screen for P. falciparum growth inhibition project (AID 2304).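 Also: 0% = vehicle and 100% = reference inhibitor.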 Particulars: P. falciparum 3D7 crude extract, LDH APAD/NBT absorbance; at 2 µM; hits give high values.
Assay [4] in a line: inhibition of 3D7 malaria parasite growth – strain 3D7 (AID 2306).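 Also: 0% = DMSO wells and 100% = chloroquine plus artemisinin control wells.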 Particulars: P. falciparum 3D7 erythrocytic growth, LDH absorbance, 72 h; at 2 µM; hits give high values.
Assay [5] has as its target Calcium-dependent protein kinase 1 (Plasmodium falciparum (isolate 3D7)) (UniProt P62344). Description: PfCDPK1 kinase inhibitors, biochemical, TCAMS library (AID 1159585; cut-off not given, nearly all actives have IC50 up to about 0.98 µM;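 also: inhibitors leave more ATP so luminescence rises with inhibition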). The note with it: recombinant PfCDPK1, Kinase-Glo ATP depletion luminescence. In general terms: Kinase-Glo measures the ATP left after a reaction by luminescence.
The target in assay [6] is Plasmodium falciparum protein kinase 6 (PK6, PF3D7_1337100) (UniProt Q8IDW1). Description: PfPK6 kinase inhibitors, biochemical, TCAMS library (AID 1159586). The note with it: recombinant PfPK6, Kinase-Glo ATP depletion luminescence.
In assay [7] the target is Protein kinase 7 (PK7), Plasmodium falciparum 3D7 (PF3D7_0213400) (UniProt Q7YTF7). Description: inhibition of Plasmodium PK7 catalytic activity – biochemical, TCAMS antimalarial set, Kinase-Glo luminescence (AID 1159587). Particulars: recombinant PfPK7, Kinase-Glo ATP depletion luminescence.
The target in assay [8] is Calcium-dependent protein kinase 4 (Plasmodium falciparum (isolate 3D7)) (UniProt Q8IBS5). Description: PfCDPK4 kinase inhibitors, biochemical, TCAMS library (AID 1159588; cut-off not given, nearly all actives have IC50 up to about 0.91 µM). The note with it: recombinant PfCDPK4, Kinase-Glo ATP depletion luminescence.

SMILES strings stand for the structures. Unmarked numbers belong to inactive results. For part of these data: Entries with a potency or affinity are not part of this list. Calls of active or inactive are those of the source. Unless noted, no rule for the calls is given here.

Sequence of Protein kinase 7 (PK7), Plasmodium falciparum 3D7 (PF3D7_0213400) (Q7YTF7 1-343): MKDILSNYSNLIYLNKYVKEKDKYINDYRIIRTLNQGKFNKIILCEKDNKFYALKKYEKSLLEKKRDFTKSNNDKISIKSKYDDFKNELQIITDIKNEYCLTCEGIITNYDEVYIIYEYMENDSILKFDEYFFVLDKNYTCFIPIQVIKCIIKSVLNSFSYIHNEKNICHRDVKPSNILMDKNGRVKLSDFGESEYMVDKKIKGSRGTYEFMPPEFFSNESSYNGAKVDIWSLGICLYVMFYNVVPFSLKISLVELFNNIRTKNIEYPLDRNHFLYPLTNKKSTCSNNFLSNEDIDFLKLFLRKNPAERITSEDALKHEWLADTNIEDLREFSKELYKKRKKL
Sequence of Calcium-dependent protein kinase 1 (Plasmodium falciparum (isolate 3D7)) (P62344 whole entry, looked up): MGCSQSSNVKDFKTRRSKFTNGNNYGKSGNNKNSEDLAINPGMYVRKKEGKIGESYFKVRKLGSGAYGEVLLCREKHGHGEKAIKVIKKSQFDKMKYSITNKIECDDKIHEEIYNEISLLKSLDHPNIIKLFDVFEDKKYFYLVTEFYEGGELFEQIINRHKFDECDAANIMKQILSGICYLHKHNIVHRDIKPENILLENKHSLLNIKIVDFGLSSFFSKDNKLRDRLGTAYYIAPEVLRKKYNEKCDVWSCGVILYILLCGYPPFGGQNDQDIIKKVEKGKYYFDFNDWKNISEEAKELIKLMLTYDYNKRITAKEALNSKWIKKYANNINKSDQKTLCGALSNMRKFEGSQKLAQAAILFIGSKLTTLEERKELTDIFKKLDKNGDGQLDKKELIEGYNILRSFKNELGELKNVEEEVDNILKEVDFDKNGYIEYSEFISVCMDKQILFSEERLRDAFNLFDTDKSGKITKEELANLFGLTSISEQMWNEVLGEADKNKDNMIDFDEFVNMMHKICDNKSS
Sequence of Calcium-dependent protein kinase 4 (Plasmodium falciparum (isolate 3D7)) (Q8IBS5 whole entry, looked up): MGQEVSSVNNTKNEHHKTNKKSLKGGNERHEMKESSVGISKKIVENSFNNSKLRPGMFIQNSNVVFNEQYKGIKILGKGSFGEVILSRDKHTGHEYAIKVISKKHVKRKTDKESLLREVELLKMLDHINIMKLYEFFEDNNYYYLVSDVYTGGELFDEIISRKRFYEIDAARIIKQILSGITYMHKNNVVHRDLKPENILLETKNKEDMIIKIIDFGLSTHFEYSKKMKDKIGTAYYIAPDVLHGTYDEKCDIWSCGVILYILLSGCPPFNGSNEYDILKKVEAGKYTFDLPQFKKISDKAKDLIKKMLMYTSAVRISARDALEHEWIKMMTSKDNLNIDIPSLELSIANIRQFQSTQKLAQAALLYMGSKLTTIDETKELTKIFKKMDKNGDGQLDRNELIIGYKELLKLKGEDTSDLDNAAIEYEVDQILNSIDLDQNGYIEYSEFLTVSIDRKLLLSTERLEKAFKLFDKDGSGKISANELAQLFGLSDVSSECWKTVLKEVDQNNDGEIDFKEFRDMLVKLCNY
Sequence of Plasmodium falciparum protein kinase 6 (PK6, PF3D7_1337100) (Q8IDW1 1-305): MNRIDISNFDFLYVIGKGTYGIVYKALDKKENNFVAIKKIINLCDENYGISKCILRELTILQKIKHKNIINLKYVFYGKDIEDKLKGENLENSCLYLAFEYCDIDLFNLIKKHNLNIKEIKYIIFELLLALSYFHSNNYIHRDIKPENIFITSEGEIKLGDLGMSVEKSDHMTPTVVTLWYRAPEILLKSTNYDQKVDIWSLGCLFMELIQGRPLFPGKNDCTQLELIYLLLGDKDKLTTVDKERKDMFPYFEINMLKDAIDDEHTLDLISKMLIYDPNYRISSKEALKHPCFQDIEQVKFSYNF
Sequence of L-lactate dehydrogenase (Plasmodium falciparum (isolate CDC / Honduras)) (Q27743 whole entry, looked up): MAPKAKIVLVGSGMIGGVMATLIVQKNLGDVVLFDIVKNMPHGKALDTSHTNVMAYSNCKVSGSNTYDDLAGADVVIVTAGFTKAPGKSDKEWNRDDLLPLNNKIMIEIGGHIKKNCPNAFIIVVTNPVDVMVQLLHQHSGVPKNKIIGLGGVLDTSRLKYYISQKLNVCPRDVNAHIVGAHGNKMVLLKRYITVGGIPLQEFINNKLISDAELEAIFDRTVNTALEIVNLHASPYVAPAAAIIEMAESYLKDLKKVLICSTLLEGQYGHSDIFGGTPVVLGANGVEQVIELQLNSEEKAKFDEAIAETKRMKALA

With `COc1ccccc1NS(=O)(=O)c1cc(C(=O)Nc2ccc(N3CCOCC3)c(S(=O)(=O)Nc3ccccc3Cl)c2)ccc1Cl`, the growth inhibition in assay [1] is 25%; in assay [4], 97% (active). Also, the inhibition (in general, the relative decrease from the control value, in per cent) was -3% in assay [2] and -2% in assay [3]. In addition, the outcome in assay [5], in assay [6], in assay [7] and in assay [8] was inactive.

As to `Cc1ccc(NC(=O)c2cc(S(=O)(=O)NC(C)(C)C)ccc2C)nc1`, the growth inhibition is 80% (active) in assay [1] and 86% (active) in assay [4]. Also, the inhibition in assay [2] was -1%; in assay [3], -2%. The result in assay [5], in assay [6], in assay [7] and in assay [8] was inactive.

For `CCNc1cc(C(=O)N[C@@H](Cc2ccccc2)[C@H](O)CNCc2cccc(-n3ccnc3)c2)cc(N2CCCC2=O)c1`, the growth inhibition in assay [1] was 96% (active); in assay [4], 99% (active). The inhibition in assay [2] and in assay [3] was 1% each time. Further, the result in assay [5], in assay [6], in assay [7] and in assay [8] was inactive.

`Clc1ncccc1-c1nc(NCCC(c2ccccc2)c2ccccc2)no1`: the growth inhibition is 82% (active) in assay [1] and 94% (active) in assay [4]. Also, the inhibition in assay [2] was 12%; in assay [3] it was 3%. In addition, the outcome in assay [5], in assay [6], in assay [7] and in assay [8] was inactive.

As for `CN1CCN(CCCN(Cc2ccc(-c3cccc(CNCc4ccc5c(c4)OCO5)c3)cc2)C(=O)NCCc2ccccc2)CC1`, the values for the growth inhibition in assay [1] and in assay [4] were 85% (active) and 98% (active), respectively. Also, the inhibition in assay [2] is 36%; in assay [3], 3%. Also, the outcome in assay [5], in assay [6], in assay [7] and in assay [8] was inactive.

Turning to `Cc1c(C(=O)NCc2ccncc2)sc2nc(-c3cccc([N+](=O)[O-])c3)cn12`, the growth inhibition in assay [1] is 29%; in assay [4] it was 97% (active). Moreover, the figures for the inhibition in assay [2] and in assay [3] were 18% and -2%, respectively. Moreover, the outcome in assay [5], in assay [6], in assay [7] and in assay [8] was inactive.

On to `O=C(Nc1cc(C(F)(F)F)cc(C(F)(F)F)c1)c1cc(C(F)(F)F)cc(C(F)(F)F)c1`, for which the growth inhibition was 86% (active) in assay [1] and 101% (active) in assay [4]. The inhibition in assay [2] is 21%; in assay [3], 2%. The result in assay [5], in assay [6], in assay [7] and in assay [8] was inactive.

Consider `CN(C)C(=O)c1cccc(COc2ccc(N3C(N)=NC(N)=NC3(C)C)cc2Cl)c1`, for which the inhibition in assay [3] was 1%. Moreover, the result in assay [5], in assay [6], in assay [7] and in assay [8] was inactive.

`Oc1ccc(-c2nc3c(N4CCN(Cc5ccccc5)CC4)cccc3n2C2CCNCC2)cc1`: the growth inhibition in assay [1] was 7%; in assay [4], 85% (active). Further, the inhibition in assay [2] was -1%; in assay [3] it was 0%. Moreover, the outcome in assay [5], in assay [6], in assay [7] and in assay [8] was inactive.

Consider `Cc1cccc(-c2ccc(NC(=O)Nc3ccc4nccc(N5CCN(C)CC5)c4c3)cc2C)n1`, for which the growth inhibition in assay [1] was 95% (active); in assay [4], 101% (active). Further, the inhibition is 4% in assay [2] and -3% in assay [3]. In addition, the result in assay [5], in assay [6], in assay [7] and in assay [8] was inactive.

On to `Cc1ccc(S(C)(=O)=O)cc1/C=C/C(=O)O`, for which the results for the growth inhibition in assay [1] and in assay [4] were 1% and 96% (active), respectively. The results for the inhibition in assay [2] and in assay [3] were -7% and 4%, respectively. In addition, the outcome in assay [5], in assay [6], in assay [7] and in assay [8] was inactive.

Take `COc1cccc(CN2CCC(N3CCc4cc(NC(=O)c5cc(C)on5)ccc43)C2)c1OC` (stereo unspecified): the values for the growth inhibition in assay [1] and in assay [4] were 92% (active) and 93% (active), respectively. For the same compound, the figures for the inhibition in assay [2] and in assay [3] were 9% and 4%, respectively. Besides, the outcome in assay [5], in assay [6], in assay [7] and in assay [8] was inactive.

Take `CC(c1cccc(S(=O)(=O)NCc2cccc(C(F)(F)F)c2)c1)N1CCC(N2CCCCC2)CC1` (stereo unspecified): the growth inhibition was 35% in assay [1] and 99% (active) in assay [4]. Further, the inhibition in assay [2] is 37%; in assay [3] it was 2%. In addition, the outcome in assay [5], in assay [6], in assay [7] and in assay [8] was inactive.

`O=C(Nc1ccc(-c2cccc(-c3nc4ccc(C(F)(F)F)cc4[nH]3)c2)cc1)c1ccoc1`: the growth inhibition in assay [1] was 13%; in assay [4], 96% (active). Also, the inhibition in assay [2] was 52% (active); in assay [3], -9%. In addition, the result in assay [5], in assay [6], in assay [7] and in assay [8] was inactive.

Take `COc1ccc(S(=O)(=O)NC2CCN(CCNC(=O)Nc3cc(C)nc4ccccc34)C2)cc1` (stereo unspecified): the growth inhibition in assay [1] was 41%; in assay [4] it was 88% (active). Moreover, the inhibition was -2% in assay [2] and 1% in assay [3]. Further, the result in assay [5], in assay [6], in assay [7] and in assay [8] was inactive.

In the case of `CCSc1nnc(C2CCCN(CC(=O)Nc3cc(C(F)(F)F)ccc3Cl)C2)n1CC` (stereo unspecified), the growth inhibition in assay [1] is 96% (active); in assay [4] it was 99% (active). Further, the inhibition in assay [2] was 0%; in assay [3] it was 5%. Moreover, the result in assay [5], in assay [6], in assay [7] and in assay [8] was inactive.

Consider `COc1cc(C(=O)NC2CC(C)(C)NC(C)(C)C2)ccc1-c1cc2cc(Cl)c(Cl)cc2[nH]1`, for which the values for the growth inhibition in assay [1] and in assay [4] were 31% and 99% (active), respectively. Also, the inhibition in assay [2] was 41%; in assay [3], 6%. Also, the result in assay [5], in assay [6], in assay [7] and in assay [8] was inactive.

On to `CC[C@H](C)CNC(=O)c1cncc(-c2ccc(CNC3CCCC3)cc2)c1`, for which the results for the growth inhibition in assay [1] and in assay [4] were 5% and 97% (active), respectively. Besides, the inhibition in assay [2] is -25%; in assay [3], 0%. In addition, the outcome in assay [5], in assay [6], in assay [7] and in assay [8] was inactive.
